# Assay results from the supplement of paper PMC8728848.
# Shown is part of a subset that was picked to be rich in the strongest signals.
# B1: SAG1 (Toxoplasma gondii), P13664 (protein)
# chain: MSVSLHHFIISSGFLTSMFPKAVRRAVTAGVFAAPTLMSFLRCGVMASDPPLVANQVVTCPDKKSTAAVILTPTENHFTLKCPKTALTEPPTLAYSPNRQICPAGTTSSCTSKAVTLSSLIPEAEDSWWTGDSASLDTAGIKLTVPIEKFPVTTQTFVVGCIKGDDAQSCMVTVTVQARASSVVNNVARCSYGADSTLGPVKLSAEGPTTMTLVCGKDGVKVPQDNNQYCSGTTLTGCNEKSFKDILPKLTENPWQGNASSDKGATLTIKKEAFPAESKSVIIGCTGGSPEKHHCTVKLEFAGAAGSAKSAAGTASHVSIFAMVIGLIGSIAACVA
# B2: cupB6 (Pseudomonas aeruginosa), Q02SP7 (protein)
# chain: MSMRLFPGRVSLRRRPGAQARQALVLGLCCLTGGQAWALNEVALNCSFGNGKGLPWRVVNELTSGTAKGTVLFARPVSLFLSYKPQASQEAHELVLGGNWSGVGYPGPYGTVASDVKGIGYRISVDAQDGVKRVIPVDNQPHALDKRVTSFSGSTTSDYLQELVLTVDPGELPAGDLKVTSVSGSATLNLWAVDRLKGEASIGSVLAVPADNYPTGVCRKPYSLIGPASIAIGGGPPPPPIPKKCKVEVGREINVKLGSVALKNFPRVNDTSTERSFDISLSECAALAKPEIAFRDKYVSAQQADPTILSLKSGGAAGFGIVVKNGLDQQRIRFDGTPYPMRRVGDSADLPLSAAYIRIGAEGELKAGVADGAAEFTFTFP
# Legend:
# Test in all cases: glycan array binding signal (z-score within array); higher = stronger binding
# Conditions in all cases: glycan notation: IUPAC condensed, linker removed
# [1] = biological target: Fuc(a1-2)Gal(b1-3)[Fuc(a1-4)]GlcNAc
# Method in brief: (§1)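 From the Consortium for Functional Glycomics database, 3228 arrays were curated, keeping only those whose protein sequence was available. Binding is given as a within-array Z-score averaged across arrays sharing a protein sequence and across linkers. Negative Z-scores can be read as non-binding.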
# [2] = biological target: Fuc(a1-2)[Gal(a1-3)]Gal(b1-4)GlcNAc(b1-2)Man(a1-3)[Fuc(a1-2)[Gal(a1-3)]Gal(b1-4)GlcNAc(b1-2)Man(a1-6)]Man(b1-4)GlcNAc(b1-4)GlcNAc
# Method in brief: as §1
# [3] = biological target: Fuc(a1-2)[GalNAc(a1-3)]Gal(b1-3)GlcNAc(b1-2)Man(a1-3)[Fuc(a1-2)[GalNAc(a1-3)]Gal(b1-3)GlcNAc(b1-2)Man(a1-6)]Man(b1-4)GlcNAc(b1-4)GlcNAc
# Method in brief: as §1
# [4] = biological target: Fuc(a1-3)[Gal(b1-4)]GlcNAc(b1-2)Man(a1-3)[Fuc(a1-3)[Gal(b1-4)]GlcNAc(b1-2)Man(a1-6)]Man(b1-4)GlcNAc(b1-4)GlcNAc
# Method in brief: as §1
# [5] = biological target: Fuc(a1-3)[Gal(b1-4)]GlcNAc(b1-3)Gal(b1-3)[Fuc(a1-4)]GlcNAc
# Method in brief: as §1
# [6] = biological target: Gal(a1-3)Gal(b1-3)GlcNAc(b1-2)Man(a1-3)[Gal(a1-3)Gal(b1-3)GlcNAc(b1-2)Man(a1-6)]Man(b1-4)GlcNAc(b1-4)GlcNAc
# Method in brief: as §1
# [7] = biological target: Gal(b1-3)[GlcNAc(b1-6)]GalNAc
# Method in brief: as §1
# [8] = biological target: Gal(b1-4)GlcNAc(a1-6)Gal(b1-4)GlcNAc
# Method in brief: as §1
# [9] = biological target: Gal3S(b1-3)[Fuc(a1-4)]GlcNAc
# Method in brief: as §1
# [10] = biological target: Gal6S(b1-4)Glc
# Method in brief: as §1
# [11] = biological target: GalNAc(a1-3)Gal
# Method in brief: as §1
# [12] = biological target: GlcNAc(a1-4)Gal(b1-4)GlcNAc(b1-3)Gal(b1-4)GlcNAc(b1-3)Gal(b1-4)GlcNAc
# Method in brief: as §1
# [13] = biological target: GlcNAc(a1-4)Gal(b1-4)GlcNAc(b1-3)Gal(b1-4)[Fuc(a1-3)]GlcNAc(b1-3)Gal(b1-4)[Fuc(a1-3)]GlcNAc
# Method in brief: as §1
# [14] = biological target: Man(a1-3)[Man(a1-6)]Man(a1-6)[Man(a1-3)]Man
# Method in brief: as §1
# [15] = biological target: Neu5Ac(a2-3)Gal(b1-3)GalNAc(b1-4)[Neu5Ac(a2-3)]Gal(b1-4)Glc
# Method in brief: as §1
# [16] = biological target: Neu5Ac(a2-3)Gal(b1-3)GlcNAc
# Method in brief: as §1
# [17] = biological target: Neu5Ac(a2-3)Gal(b1-4)GlcNAc(b1-3)Gal(b1-4)GlcNAc(b1-3)Gal(b1-4)GlcNAc
# Method in brief: as §1
# [18] = biological target: Neu5Ac(a2-3)Gal(b1-4)GlcNAc(b1-3)Gal(b1-4)[Fuc(a1-3)]GlcNAc
# Method in brief: as §1
# [19] = biological target: Neu5Ac(a2-3)Gal(b1-4)GlcNAc(b1-6)[Neu5Ac(a2-3)Gal(b1-3)]GalNAc
# Method in brief: as §1
# [20] = biological target: Neu5Ac(a2-3)Gal(b1-4)[Fuc(a1-3)]GlcNAc(b1-3)GalNAc
# Method in brief: as §1
# [21] = biological target: Neu5Ac(a2-3)Gal(b1-4)[Fuc(a1-3)]GlcNAc6S
# Method in brief: as §1
# [22] = biological target: Neu5Ac(a2-6)Gal(b1-4)GlcNAc(b1-2)Man(a1-6)[GlcNAc(b1-2)Man(a1-3)]Man(b1-4)GlcNAc(b1-4)GlcNAc
# Method in brief: as §1
# [23] = biological target: Neu5Ac(a2-6)GlcNAc(b1-4)GlcNAc(b1-4)GlcNAc
# Method in brief: as §1
# [24] = biological target: Neu5Ac(a2-8)Neu5Ac(a2-8)Neu5Ac(a2-8)Neu5Ac(a2-3)[GalNAc(b1-4)]Gal(b1-4)Glc
# Method in brief: as §1
# [25] = biological target: Neu5Gc(a2-3)Gal(b1-3)[Fuc(a1-4)]GlcNAc
# Method in brief: as §1
# [26] = biological target: Neu5Ac(a2-3)GalNAc(b1-4)GlcNAc
# Method in brief: as §1
# [27] = biological target: Neu5Ac(a2-6)Gal(b1-4)GlcNAc
# Method in brief: as §1
# [28] = biological target: Neu5Ac(a2-6)Gal(b1-4)GlcNAc(b1-2)Man(a1-3)Man(b1-4)GlcNAc(b1-4)GlcNAc
# Method in brief: as §1
# [29] = biological target: Neu5Ac(a2-6)Gal(b1-4)GlcNAc(b1-2)Man(a1-3)[Man(a1-6)]Man(b1-4)GlcNAc(b1-4)GlcNAc
# Method in brief: as §1
# [30] = biological target: Neu5Ac(a2-6)Gal(b1-4)GlcNAc(b1-2)Man(a1-6)[Man(a1-3)]Man(b1-4)GlcNAc(b1-4)GlcNAc
# Method in brief: as §1
# [31] = biological target: Neu5Ac(a2-8)Neu5Ac
# Method in brief: as §1
# [32] = biological target: Neu5Ac(a2-8)Neu5Ac(a2-8)Neu5Ac(a2-3)[GalNAc(b1-4)]Gal(b1-4)Glc
# Method in brief: as §1
Binder,glycan array binding signal (z-score) [1],glycan array binding signal (z-score) [2],glycan array binding signal (z-score) [3],glycan array binding signal (z-score) [4],glycan array binding signal (z-score) [5],glycan array binding signal (z-score) [6],glycan array binding signal (z-score) [7],glycan array binding signal (z-score) [8],glycan array binding signal (z-score) [9],glycan array binding signal (z-score) [10],glycan array binding signal (z-score) [11],glycan array binding signal (z-score) [12],glycan array binding signal (z-score) [13],glycan array binding signal (z-score) [14],glycan array binding signal (z-score) [15],glycan array binding signal (z-score) [16],glycan array binding signal (z-score) [17],glycan array binding signal (z-score) [18],glycan array binding signal (z-score) [19],glycan array binding signal (z-score) [20],glycan array binding signal (z-score) [21],glycan array binding signal (z-score) [22],glycan array binding signal (z-score) [23],glycan array binding signal (z-score) [24],glycan array binding signal (z-score) [25],glycan array binding signal (z-score) [26],glycan array binding signal (z-score) [27],glycan array binding signal (z-score) [28],glycan array binding signal (z-score) [29],glycan array binding signal (z-score) [30],glycan array binding signal (z-score) [31],glycan array binding signal (z-score) [32]
B1,0.139,0.615,-0.505,1.86,-0.232,1.47,-0.229,-0.386,7.52,-0.579,-0.761,0.265,2.24,-0.442,0.728,0,-0.703,1.71,1.61,3.63,-0.651,-0.2,-0.384,-0.241,0.031,,,,,,,
B2,,,,,,,,,,,,,,,,,,,,,,,,-0.043,,-0.177,-0.15,0.058,0.325,0.107,-0.002,-0.074
